Results from the supplement of paper PMC12350171.
Counter-ions that a name gives are not always drawn. Unmarked numbers belong to inactive results.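 The calls were made as follows: active = AUC significantly below DMSO controls by Student t-fit with adjusted P under 0.01; inactive = not significantly reduced.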

These molecules were tested on Shigella flexneri (assay: growth AUC normalised to DMSO control (fraction of control); higher = less growth inhibition, active = hit call of the paper). Conditions: 20 µM.
Procedure, shortened: (§1)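 Pathogens passaged twice anaerobically were inoculated at a starting OD578 of 0.01 into pre-reduced mGAM plates with drug at 20 μM and 1% DMSO, sealed with breathable membranes. Haemophilus parainfluenzae medium was supplemented with hemin and NAD. OD578 was read hourly for 24 h, with three biological replicates. Growth-curve AUC was computed by the trapezoidal rule up to the exponential-to-stationary transition and normalised to DMSO controls on the same plate.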

Row | SMILES | growth AUC normalised to DMSO control
1 | N=C(N)c1ccc(OCCCCCOc2ccc(C(=N)N)cc2)cc1 [Pentamidine isethionate] | 0.984
2 | COc1cc([C@@H]2c3cc4c(cc3[C@@H](O[C@@H]3O[C@@H]5CO[C@@H](C)O[C@H]5[C@H](O)[C@H]3O)[C@H]3COC(=O)[C@H]23)OCO4)cc(OC)c1O [Etoposide] | 1.03
3 | Cc1ncc(C[n+]2csc(CCO)c2C)c(N)n1 [Thiamine hydrochloride] | 0.961
4 | O=c1[nH]cnc2c1ncn2[C@H]1CC[C@@H](CO)O1 [Didanosine] | 1.01
5 | Cc1ccc(/C(=C\CN2CCCC2)c2ccccn2)cc1 [Triprolidine hydrochloride] | 0.97
6 | O=C1C(=O)c2ccccc2C(O)=C1C1CCC(c2ccc(Cl)cc2)CC1 (stereo not given) [Atovaquone] | 0.976

Each molecule was assayed on Vibrio cholerae in the same assay as above. Conditions: 20 µM.
Procedure, shortened: as §1

Row | SMILES | growth AUC normalised to DMSO control
7 | CC(=O)Oc1ccc(C(c2ccc(OC(C)=O)cc2)c2ccccn2)cc1 [Bisacodyl] | 0.991
8 | O=C(O)c1cc(/N=N/c2ccc(S(=O)(=O)Nc3ccccn3)cc2)ccc1O [Sulfasalazine] | 1.01
9 | COc1ccc2c(c1)c(CC(=O)O)c(C)n2C(=O)c1ccc(Cl)cc1 [Indomethacin] | 0.448 (active)
10 | C[C@]12CC[C@@H]3c4ccc(O)cc4CC[C@H]3[C@@H]1C[C@@H](O)[C@@H]2O [Estriol] | 1.02
11 | CC(=O)[C@H]1CC[C@H]2[C@@H]3CCC4=CC(=O)CC[C@]4(C)[C@H]3CC[C@]12C [Progesterone] | 1
12 | O=C(O)c1cccnc1 [Niacin] | 1.06
13 | Cc1cn([C@H]2C[C@H](N=[N+]=[N-])[C@@H](CO)O2)c(=O)[nH]c1=O [Zidovudine] | 0.956
14 | C=C(CC)C(=O)c1ccc(OCC(=O)O)c(Cl)c1Cl [Ethacrynic acid] | 1.02
15 | Cn1c(=O)c2nc[nH]c2n(C)c1=O [Theophylline monohydrate] | 1.07
16 | COC1=CC(=O)C[C@@H](C)[C@]12Oc1c(Cl)c(OC)cc(OC)c1C2=O [Griseofulvin] | 0.99
17 | C[C@H]1[C@H](NC(=O)/C(=N\OC(C)(C)C(=O)O)c2csc(N)n2)C(=O)N1S(=O)(=O)O [Aztreonam] | 0.773 (active)
18 | CC(C)NC[C@H](O)COc1cccc2ccccc12 [(S)-(-)-Propranolol hydrochloride] | 1.01
19 | CN/C(=N\CCSCc1nc[nH]c1C)NC#N [Cimetidine] | 1
20 | N=C(N)c1ccc(OCCCCCOc2ccc(C(=N)N)cc2)cc1 [Pentamidine isethionate] | 1.02
21 | Cc1cc(/C=C/c2ccc3cc(N(C)C)ccc3[n+]2C)c(C)n1-c1ccccc1 [Pyrvinium pamoate] | 0.865
22 | COc1cc([C@@H]2c3cc4c(cc3[C@@H](O[C@@H]3O[C@@H]5CO[C@@H](C)O[C@H]5[C@H](O)[C@H]3O)[C@H]3COC(=O)[C@H]23)OCO4)cc(OC)c1O [Etoposide] | 1.02
23 | Cc1ncc(C[n+]2csc(CCO)c2C)c(N)n1 [Thiamine hydrochloride] | 0.967
24 | O=c1[nH]cnc2c1ncn2[C@H]1CC[C@@H](CO)O1 [Didanosine] | 1.04
25 | Cc1ccc(/C(=C\CN2CCCC2)c2ccccn2)cc1 [Triprolidine hydrochloride] | 0.967

Each molecule was assayed on Yersinia pseudotuberculosis in the same assay as above. Conditions: 20 µM.
Procedure, shortened: as §1

Row | SMILES | growth AUC normalised to DMSO control
26 | CC(=O)Oc1ccc(C(c2ccc(OC(C)=O)cc2)c2ccccn2)cc1 [Bisacodyl] | 1.01
27 | O=C(O)c1cc(/N=N/c2ccc(S(=O)(=O)Nc3ccccn3)cc2)ccc1O [Sulfasalazine] | 0.99
28 | COc1ccc2c(c1)c(CC(=O)O)c(C)n2C(=O)c1ccc(Cl)cc1 [Indomethacin] | 1
29 | C[C@]12CC[C@@H]3c4ccc(O)cc4CC[C@H]3[C@@H]1C[C@@H](O)[C@@H]2O [Estriol] | 1.01
30 | CC(=O)[C@H]1CC[C@H]2[C@@H]3CCC4=CC(=O)CC[C@]4(C)[C@H]3CC[C@]12C [Progesterone] | 1
31 | O=C(O)c1cccnc1 [Niacin] | 0.993
32 | Cc1cn([C@H]2C[C@H](N=[N+]=[N-])[C@@H](CO)O2)c(=O)[nH]c1=O [Zidovudine] | 0.781 (active)
33 | O=C(C1CCCCC1)N1CC(=O)N2CCc3ccccc3C2C1 (stereo not given) [Praziquantel] | 0.996
34 | Cn1c(=O)c2nc[nH]c2n(C)c1=O [Theophylline monohydrate] | 1.02
35 | COC1=CC(=O)C[C@@H](C)[C@]12Oc1c(Cl)c(OC)cc(OC)c1C2=O [Griseofulvin] | 1.03
36 | C[C@H]1[C@H](NC(=O)/C(=N\OC(C)(C)C(=O)O)c2csc(N)n2)C(=O)N1S(=O)(=O)O [Aztreonam] | 0.135 (active)
37 | CC(C)NC[C@H](O)COc1cccc2ccccc12 [(S)-(-)-Propranolol hydrochloride] | 0.996
38 | CN/C(=N\CCSCc1nc[nH]c1C)NC#N [Cimetidine] | 1
39 | Cc1ncc([N+](=O)[O-])n1CCO [Metronidazole] | 1
40 | N=C(N)c1ccc(OCCCCCOc2ccc(C(=N)N)cc2)cc1 [Pentamidine isethionate] | 1.02
41 | COc1cc([C@@H]2c3cc4c(cc3[C@@H](O[C@@H]3O[C@@H]5CO[C@@H](C)O[C@H]5[C@H](O)[C@H]3O)[C@H]3COC(=O)[C@H]23)OCO4)cc(OC)c1O [Etoposide] | 0.99
42 | Cc1ncc(C[n+]2csc(CCO)c2C)c(N)n1 [Thiamine hydrochloride] | 0.999
43 | O=c1[nH]cnc2c1ncn2[C@H]1CC[C@@H](CO)O1 [Didanosine] | 0.73 (active)
44 | Cc1ccc(/C(=C\CN2CCCC2)c2ccccn2)cc1 [Triprolidine hydrochloride] | 0.992
45 | O=C1C(=O)c2ccccc2C(O)=C1C1CCC(c2ccc(Cl)cc2)CC1 (stereo not given) [Atovaquone] | 0.993
